Source: PubChem BioAssay
Hits are enriched below; roughly 11% of the tested compounds scored in any of these assays.
Pf growth 48h: Primary qHTS for delayed death inhibitors of the malarial parasite plastid, 48 hour incubation | P. falciparum luciferase growth in erythrocytes, 48 h | Potency, µM (titrated, usually from 28.7 µM), actives largely listed as inhibitors | 310,000 compounds, 5.9% hits | AID 504832, 2011
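Cell-based growth assay: transgenic P. falciparum expressing firefly luciferase, cultured in red cells within RPMI 1640 containing 0.5% w/v Albumax, 24 mM bicarbonate and gentamycin. A drop in luciferase activity indicates inhibition.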
VACV mCherry inh: qHTS for Stage-Specific Inhibitors of Vaccinia Orthopoxvirus: mCherry Reporter Primary qHTS; Vaccinia virus mCherry reporter infection, fluorescence; 310,000 compounds, 0.63% hits; Potency, µM (top dose mostly 36.5 µM), hits mostly inhibitors; AID 720579, 2013; calls by dose curve; tested in A549 cells; also: nearly all actives have a fitted effect of over 35% in size
HCV inh: qHTS Assay for Inhibitors of Hepatitis C Virus (HCV); Huh7.5.1 HCVcc-Cre infection, luciferase reporter, 44 h; Potency, µM (titrated, usually from 41.8 µM), actives largely listed as inhibitors; 340,000 compounds, 3.4% hits; AID 651820, 2012
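Seed cells (1,000/well) for 4 h; treat with compound and infect with HCVcc-Cre, moi about 0.5. Incubate 44 h, then detect luciferase activity.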
NS1 inh: qHTS Assay for Inhibitors of Influenza NS1 Protein Function; Potency, µM (highest dose often 46.1 µM); 270,000 compounds, 0.4% hits; calls by dose curve; also: actives are rising curves; nearly all actives have a fitted effect of over 50% in size
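Recovery from NS1-induced slow growth read by OD600 in budding yeast switched to galactose assay medium (pH 6.0, -URA) at 1:100 dilution. Compound 23 nl per well; the matching strain lacking NS1 serves as control.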
Vaccinia Venus: qHTS for Stage-Specific Inhibitors of Vaccinia Orthopoxvirus: Venus Reporter Primary qHTS. Vaccinia virus Venus reporter expression, fluorescence. Potency, µM (top dose mostly 36.5 µM), most hits filed as inhibitors. 330,000 compounds, 0.46% hits. AID 720580, 2013; calls by dose curve; tested in A549 cells; also: nearly all actives have a fitted effect of over 30% in size
Pf growth 96h: Primary qHTS for delayed death inhibitors of the malarial parasite plastid, 96 hour incubation. P. falciparum luciferase reporter growth, 96 h. Potency, µM (titrated, usually from 28.7 µM), hits mostly inhibitors. 320,000 compounds, 6.9% hits. AID 504834, 2011
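Luminescence readout: decreased luciferase signal marks inhibited growth of reporter-expressing P. falciparum in infected red cells (2% hematocrit, 0.05% parasitemia final), exposed to compound two generations (96 h, 37 C, 5% CO2).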
A number is an active result; – = inactive; ? = inconclusive; · = no result shown; [ ] = dose if it differs, or a comment. Unless noted, calls follow the shape of the dose curve; as a rule, active = well fitted inhibition curve with a large enough effect; inconclusive = small, poorly fitted or top-dose-only effect, or another doubt; inactive = no such curve, though single readings can be large or run the other way.

SMILES	Pf growth 48h	VACV mCherry inh	HCV inh	NS1 inh	Vaccinia Venus	Pf growth 96h
Cc1cc(C)c2nc(N(CCCN(C)C)C(=O)c3ccc(S(=O)(=O)N4CCCCCC4)cc3)sc2c1	9.3µM	–	11µM	·	?	12µM
COc1ccccc1N1CCN(C(=S)NC(=O)c2ccc([N+](=O)[O-])cc2)CC1	·	–	·	·	?	·
O=C(c1ccc(F)cc1F)N1CCN(S(=O)(=O)c2ccc3c(c2)OCCO3)CC1	?	–	?	·	–	9.28µM
CCN(CC)S(=O)(=O)c1ccc2oc(C(=O)N3CCCCCC3)c(C)c2c1	13µM	–	–	–	–	–
Cc1ccc(-c2nnc(N3CCN(C(=O)CSc4ncn[nH]4)CC3)c3ccccc23)cc1	10µM	?	?	–	–	·
CCOC(=O)c1c(C)n(C)c2ccc(O)c(CN3CCC(C)CC3)c12	?	–	?	–	–	10µM
CCN(CC)S(=O)(=O)c1ccc2oc(C(=O)NC3CCCc4ccccc43)c(C)c2c1 (stereo not given)	5.2µM	–	?	?	–	·
Cc1csc(NC(=O)C2CCCC2)n1	·	·	–	–	–	–
CN1C(=S)NC(C)(C)CC1(C)c1ccc(O)cc1O (stereo not given)	–	–	–	?	–	–
CN(C)C1(c2nnnn2-c2ccc(Cl)cc2)CCCCC1	·	–	–	–	–	?
CC(C)COP(=O)(c1ccc(N(C)C)cc1)C(O)c1ccccc1 (stereo not given)	–	–	–	–	–	–
CCOc1ccc(C(C)=O)cc1COC(=O)CCc1cc(OC)c(OC)c(OC)c1	?	–	?	–	–	8.3µM
C[C@@]1(CO)[C@H](O)CC[C@]2(C)[C@@H]1CC[C@H]1C[C@H]3C[C@]12CC[C@]3(O)COC(=O)CN	·	·	·	–	·	·
Cc1csc(C)[n+]1CC(=O)c1ccccc1	?	–	–	–	–	6.57µM
COc1ccc(OC)c(CN2CCN(C(=O)COc3cccc(C)c3)CC2)c1	–	·	–	–	–	–
CCOc1ccc2oc(C(=O)N(CC)CC(=O)Nc3c(F)cccc3F)c(C)c2c1	?	–	?	·	–	?
CCN(CC)S(=O)(=O)c1ccc(N2CCCC2)c(NC(=O)CN2C(=O)NC3(CCCC3)C2=O)c1	?	–	–	·	–	?
Cc1cccc(OCC(=O)N(Cc2ccco2)c2c(N)n(Cc3ccccc3)c(=O)[nH]c2=O)c1	?	·	–	·	·	?
COc1ccc(OC)c(C2=NOC(C(=O)NCCN3CCOCC3)C2)c1 (stereo not given)	–	·	–	–	·	–
CC(NCc1ccc(Cl)cc1)C(O)c1ccccc1 (stereo not given)	2.62µM	–	–	–	–	3.7µM
CCN(CC)CCOC(=O)C(C)(c1ccccc1)c1ccccc1	?	·	·	·	·	10.7µM
Cc1cc(Nc2cccc(F)c2)nc(N2CCOCC2)n1	–	·	3.5µM	–	·	–
CCN1CCCC1CNCC(O)COc1ccc(C(C)(C)C)cc1C (stereo not given)	10µM	–	?	·	–	12µM
CCCCNC(=S)NCC(c1ccccc1)c1c[nH]c2ccccc12 (stereo not given)	?	–	?	–	–	?
Cn1c(=O)c2c(ncn2Cc2cccc(Cl)c2)n(C)c1=O	?	–	11µM	–	–	0.93µM
SMILES	Pf growth 48h	VACV mCherry inh	HCV inh	NS1 inh	Vaccinia Venus	Pf growth 96h
O=C(COc1nsnc1N1CCOCC1)Nc1ccc([N+](=O)[O-])cc1	5.22µM	–	–	–	–	–
CCO[C@@H]1OC(C(=O)N2CCN(Cc3ccc4c(c3)OCO4)CC2)=C[C@H](C)[C@H]1CCCO	?	–	–	–	–	?
CCN(CC)S(=O)(=O)c1ccc(C(=O)Nc2cc(C)on2)cc1	12µM	–	–	–	–	7.4µM
CCN(CC)C1=NC(=[N+](CC)CC)c2ccccc21	0.74µM	·	?	–	·	0.29µM
CC(C)Sc1nc(SCC(=O)O)c2c3c(sc2n1)COC(C)(C)C3	?	·	–	?	·	?
O=C(CSc1nc2ccccc2n1-c1ccccc1)Nc1ncc(Cl)cc1Cl	?	6.3µM	?	–	–	10µM
CCN(CC)C(c1ccc(F)cc1)c1nnnn1C1CCCCC1 (stereo not given)	?	·	–	–	·	–
COc1ccccc1CNC(=O)C(CCSC)NS(=O)(=O)c1ccc2c(c1)oc(=O)n2C (stereo not given)	–	·	–	–	–	2.08µM
O=C(Nc1cccc2ncccc12)c1ccc(Br)c([N+](=O)[O-])c1	–	–	13µM	·	–	–
CC(C)(C)c1ccc(-n2ncc3c2CCCC3NC(=O)C2(C(N)=O)CC2)cc1 (stereo not given)	–	·	?	–	·	13µM
CC(C)(C)c1ccc(-n2ncc3c2CCCC3NC(=O)CCn2cncn2)cc1 (stereo not given)	–	–	–	–	–	–
Cc1ccc(C(=O)/C=C/c2ccc(F)cc2)o1	–	–	–	–	?	?
CC(=O)Nc1ccc(NC(=O)c2ccc(C3SCC(=O)N3CCc3ccccc3)cc2)cc1 (stereo not given)	–	–	?	–	?	12µM
COc1cc(OC)c(OC)cc1CNC(C)C(O)c1ccccc1 (stereo not given)	–	·	–	–	·	–
CCOc1c(Cl)cc(CNC(C)(C)CC(C)(C)C)cc1OC	10.4µM	·	?	–	·	·
CN(Cc1ccc(C(C)(C)C)cc1)C(=O)c1ccc2c(=O)n3c(nc2c1)CCC3	13µM	–	–	·	–	?
CC(=O)OC1C(OC(C)=O)N(C(C)=O)C(=O)N1C(C)=O (stereo not given)	–	–[1.46 µM]	–	–	–	9.3µM
O=C(CSc1ccc2nnc(-c3cccnc3)n2n1)Nc1cccc(F)c1	?	·	–	–	·	?
CC(C)(C)c1ccc(-n2ncc3c2CCCC3NC(=O)CCN2CCCO2)cc1 (stereo not given)	–	·	13µM	–	·	–
COc1cccc(CCNc2ccc(N3C(=O)CC(C)C3=O)cc2[N+](=O)[O-])c1 (stereo not given)	?	–	–	·	–	–
CCOC(=O)c1ccc(NC2c3ccccc3C(=O)N2c2ccc(C)cn2)cc1 (stereo not given)	·	?	–	–	–	12µM
Cc1ccc(NC(=O)CN2C(=O)NC(C)(C)C2=O)cc1S(=O)(=O)N1CCCCCC1	–	–	?	·	–	–
CCOC(=O)CN1C(=O)C(Sc2n[nH]c(-c3ccc(O)cc3)n2)CCc2ccccc21 (stereo not given)	·	·	–	–	–	?
